According to PubChem BioAssay (EPA / NIEHS):
Several values for one entry are separate records, joined by “and”; a condition that tells them apart may be missing. Equal entries are not always repeated. Records with an inconclusive call do not appear. Some structures have more than one record in an assay (separate samples or runs), and their calls can disagree. Activity calls are given as the source filed them. How the source made its calls, unless noted: active means hit-call score of the fitted dose curve at least 0.9, where 1 is the maximum; inactive means score below 0.9.

Tests used:
[1] = read-out: Interleukin-1 alpha (IL1a), IL1A (gene 3552); test: BSK_IMphg_IL1a: BioMAP Diversity Plus: IMphg Assay for Interleukin-1 alpha (IL1a) Biomarker Activity (AID 2284290); conditions: primary human endothelial cells with macrophages
In short: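 Human venular endothelial cells co-cultured with macrophages, IMphg system. IL-1α is measured by ELISA 24 h after dosing and fitted in the positive direction against DMSO. Cytotoxicity is assessed by SRB staining of parallel cultures.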

[2] = BSK_IMphg_SRB: Viability Assessment in the BioMAP Diversity Plus: IMphg Assay (AID 2284292); conditions: primary human endothelial cells with macrophages;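 further: measured one day after compound addition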
In short: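 Human venular endothelial cells with macrophages, 24 h after chemical dosing; total protein by 0.1% SRB staining after 10% TCA fixation, read at 560 nm. Positive-direction fitting versus DMSO baseline.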

[3] = read-out: Interleukin-10 (IL10), IL10 (gene 3586); test: BSK_IMphg_IL10: BioMAP Diversity Plus: IMphg Assay for Interleukin-10 (IL10) Biomarker Activity (AID 2284294); conditions: primary human endothelial cells with macrophages
In short: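 Human venular endothelial cells cocultured with macrophages, dosed 24 h; IL-10 measured by ELISA, activity relative to DMSO. Cytotoxicity assessed in parallel cultures by sulforhodamine B total-protein staining.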

[4] = BSK_IMphg_SRB.Mphg: Macrophage Viability Assessment in the BioMAP Diversity Plus: IMphg Assay (AID 2284295); conditions: primary human endothelial cells with macrophages
In short: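 Venular endothelial cells co-cultured with macrophages, read 24 h after dosing. Total protein measured by 0.1% SRB staining after 10% TCA fixation, absorbance at 560 nm. Fitted in positive direction against DMSO baseline.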

[5] = read-out: Thrombomodulin, THBD (gene 7056); test: BSK_LPS_Thrombomodulin: BioMAP Diversity Plus: LPS Assay for Thrombomodulin Biomarker Activity (AID 2284296); conditions: primary human HUVEC with PBMC
In short: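 Human umbilical vein endothelial cells co-cultured with PBMC and stimulated with LPS; cell-surface thrombomodulin measured by ELISA 24 hours after compound. Gain or loss versus DMSO; cytotoxicity checked by SRB staining in parallel cultures.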

[6] = Tanguay_ZF_120hpf_MO24: Oregon State University Tanguay Lab 24 Hour Post-fertilization zebrafish Assay for Mortality (AID 2284389)
In short: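 Dechorionated wild-type zebrafish embryos, 1 per well, statically exposed from 6 hpf at 28C, 0.64% DMSO final. Mortality scored as binary present/absent at 24 hpf by brightfield microscopy, relative to DMSO.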

[7] = Tanguay_ZF_120hpf_MORT: Oregon State University Tanguay Lab 120 Hour Post-fertilization zebrafish Assay for Mortality (AID 2284399)
In short: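 Dechorionated wild-type Tropical 5D zebrafish embryos, one per well from 6 hpf, static exposure to 120 hpf at 28C in sealed dark plates, 0.64% DMSO final. Mortality scored as binary by brightfield at 24 and 120 hpf.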

[8] = Tanguay_ZF_120hpf_BRN: Oregon State University Tanguay Lab 120 Hour Post-fertilization zebrafish Assay for Brain Region Malformation (AID 2284402)
In short: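 Dechorionated wild-type Tropical 5D zebrafish embryos exposed statically from 6 to 120 hpf at 28C, one per well, 0.64% DMSO final. Brain malformation scored at 120 hpf by brightfield as present/absent; dead embryos not scored.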

[9] = read-out: Macrophage colony-stimulating factor (MCSF), CSF1 (gene 1435); test: BSK_IMphg_MCSF: BioMAP Diversity Plus: IMphg Assay for Macrophage colony-stimulating factor (MCSF) Biomarker Activity (AID 2284293); conditions: primary human endothelial cells with macrophages
In short: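 Co-culture of human venular endothelial cells and macrophages, 24 hours of chemical exposure. M-CSF quantified by ELISA, with parallel SRB total-protein staining for cytotoxicity; activity fitted relative to DMSO.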

CD69, CD69 (gene 969) = test: BSK_LPS_CD69: BioMAP Diversity Plus: LPS Assay for CD69 Biomarker Activity (AID 2284303); conditions: primary human HUVEC with PBMC
In short: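 Human umbilical vein endothelial cells co-cultured with PBMC under LPS stimulation, chemical exposure 24 h; cell-surface CD69 measured by ELISA and fitted in the positive direction versus DMSO.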

[10] = CCTE_Mundy_HCI_iCellGluta_NOG_NeuriteLength: CCTE's Neurite Outgrowth Assay in iCellGluta cells for Neurite Length, Mundy Lab (AID 2284318; active means hit-call score of the fitted dose curve at least 0.9, where 1 is the maximum)
In short: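 Automated high-content imaging of betaIII-tubulin (Alexa Fluor-488) and Hoechst-stained cells gave neurite length, normalized to the DMSO baseline.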

TTR (gene 7276) = test: CCTE_GLTED_hTTR_0.5uM: CCTE's human Transthyretin (hTTR) Inhibition Assay, with 0.5uM TTR, Great Lakes Toxicology and Ecology Division (GLTED) Lab (AID 2284320)
In short: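 Cell-free displacement assay in which human TTR at 0.5 uM was incubated with test chemical for 2 h. Displacement of the ANSA probe was read by fluorescence at 380 nm excitation/475 nm emission. Loss of signal was fitted in the positive direction versus DMSO.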

[11] = CCTE_Mundy_HCI_iCellGluta_NOG_NeuronCount: CCTE's Neurite Outgrowth Assay in iCellGluta cells for Neuron Count, Mundy Lab (AID 2284340; active means hit-call score of the fitted dose curve at least 0.9, where 1 is the maximum;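 further: cells fixed about 48 h after compound addition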)
In short: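 Neuron count read by automated high-content imaging of Hoechst 33342 and betaIII-tubulin/Alexa Fluor-488 labelling in human iPSC glutamatergic neurons. Activity fitted relative to DMSO.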

[12] = CCTE_Mundy_HCI_iCellGluta_NOG_NeuriteCount: CCTE's Neurite Outgrowth Assay in iCellGluta cells for Neurite Count, Mundy Lab (AID 2284342; active means hit-call score of the fitted dose curve at least 0.9, where 1 is the maximum;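 further: chemical exposure about 48 hours starting 2 hours after plating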)
[13] = read-out: E-selectin (Homo sapiens) (UniProt P16581); test: BSK_IMphg_ESelectin: BioMAP Diversity Plus: IMphg Assay for Eselectin Biomarker Activity (AID 2284291); conditions: primary human endothelial cells with macrophages
In short: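 Human venular endothelial cell–macrophage co-culture, E-selectin measured by ELISA 24 h after chemical dosing. Signal fitted in the positive direction against DMSO as negative control and baseline.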

Measured: AC50

E-selectin (Homo sapiens), sequence (P16581 whole entry, looked up): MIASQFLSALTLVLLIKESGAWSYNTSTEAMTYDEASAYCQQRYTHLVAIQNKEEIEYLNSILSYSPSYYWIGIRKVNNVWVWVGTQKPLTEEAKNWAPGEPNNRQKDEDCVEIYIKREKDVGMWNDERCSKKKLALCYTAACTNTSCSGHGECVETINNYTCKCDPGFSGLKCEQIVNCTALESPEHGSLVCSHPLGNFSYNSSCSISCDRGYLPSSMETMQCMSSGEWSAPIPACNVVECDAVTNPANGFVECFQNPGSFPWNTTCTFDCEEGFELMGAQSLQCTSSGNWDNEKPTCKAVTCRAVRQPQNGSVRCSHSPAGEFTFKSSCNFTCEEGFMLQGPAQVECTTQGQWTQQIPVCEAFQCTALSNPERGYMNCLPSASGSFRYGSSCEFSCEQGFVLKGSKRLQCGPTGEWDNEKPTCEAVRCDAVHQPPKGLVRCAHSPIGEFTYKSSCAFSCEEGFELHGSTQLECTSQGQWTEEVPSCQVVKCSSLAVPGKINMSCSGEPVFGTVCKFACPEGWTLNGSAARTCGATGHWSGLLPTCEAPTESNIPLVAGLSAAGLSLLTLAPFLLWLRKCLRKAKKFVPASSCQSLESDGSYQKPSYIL

O=C(O)C(F)(F)C(F)(F)C(F)(F)C(=O)O
inactive: [1] | [2] | [3] | [4] | [5] | [6] | [7] | [8]

NC(=O)C(F)(F)C(F)(F)C(F)(F)F
inactive: [1] | [2] | [3] | [4] | [5] | [6] | [7] | [8]

O=C(F)C1(F)C(F)(F)C(F)(F)C(F)(F)C(F)(F)C1(F)F
active: TTR (gene 7276) 32.9 µM
not listed: [13]
inactive: all other assays above

C=CC(=O)OCC(F)(F)C(F)(F)C(F)(F)C(F)(F)C(F)(F)C(F)(F)C(F)(F)C(F)F
active: [5] 26.9 µM | TTR (gene 7276) 1.84 µM
inactive: [1] | [2] | [9] | [3] | [5] | [6] | [7] | [8]

CNS(=O)(=O)C(F)(F)C(F)(F)C(F)(F)C(F)(F)C(F)(F)C(F)(F)C(F)(F)C(F)(F)F
active: [1] 6.58 µM and 9.9 µM | [3] 17.9 µM | TTR (gene 7276) 1.34 µM | [7] 56.9 µM
inactive: [2] | [3] | [5] | [6] | [8]

C=CC(=O)OCC(F)(F)C(F)(F)C(F)(F)COC(=O)C=C
active: [1] 45 µM | [2] 43.8 µM | [3] 38.3 µM and 41.1 µM | [5] 8.08 µM and 7.99 µM | CD69, CD69 (gene 969) 15.9 µM and 10.5 µM | TTR (gene 7276) 0.424 µM | [6] 29.3 µM | [7] 16.3 µM | [8] 4.29 µM
inactive: [1] | [2] | [11] | [12]

NC(=O)C(F)(F)C(F)(F)C(F)(F)C(F)(F)C(F)(F)C(F)(F)C(F)(F)F
active: TTR (gene 7276) 5.65 µM | [6] 52.7 µM | [7] 41.3 µM
not listed: [4] | [9] | CD69, CD69 (gene 969)
inactive: all other assays above

OCC(F)(F)C(F)(F)C(F)(F)CO
inactive: [1] | [2] | [3] | [4] | [5] | [6] | [7] | [8]

NC(=O)C(F)(F)C(F)(F)C(F)(F)C(F)(F)C(N)=O
active: [5] 0.598 µM | TTR (gene 7276) 44.1 µM
inactive: [1] | [2] | [3] | [5] | [10] | [11] | [12] | [6] | [7] | [8]

O=C(O)C(F)(F)C(F)(F)C(F)(F)OC(F)(F)F
active: TTR (gene 7276) 4.54 µM
not listed: [9] | CD69, CD69 (gene 969) | [13]
inactive: all other assays above
